PubChem BioAssay AID1159580 (chemical genetic matrix, 2015)
The campaign covered roughly 5,500 compounds. About 2,000 (36%) were called active. Another 18% or so got no clear call; they are omitted. Rule as the data show it: active = normalized growth mostly below about 0.91 (no sharp cut-off); inconclusive = no clear call, values can overlap the other calls; inactive = mostly above about 0.92. This is one part of the list.

Assay: chemical genetic growth profiling, strain panel (AID 1159580);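 also: tested at 20 µM; growth read once vehicle control cultures reached saturation at 30 °C; 1 = growth at the plate median or of vehicle wells; lower values mean less growth of the strain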
Settings: growth OD

Measured: normalized growth

O=C(O)COc1cc(Cl)c(Cl)cc1Cl
inactive: S. cerevisiae deletion strains, locus YJR075W, strain HOC1, stronger effect = lower value 1.01 | S. cerevisiae deletion strains, locus YKL009W, strain mrt4, stronger effect = lower value 1.05 | S. cerevisiae deletion strains, locus YKL068W, stronger effect = lower value 1.01 | S. cerevisiae deletion strains, locus YKL085W, strain MDH1 (second series), stronger effect = lower value 1.01 | S. cerevisiae deletion strains, locus YKL085W, strain MDH1, stronger effect = lower value 1.01 | S. cerevisiae deletion strains, locus YKL160W, strain elf1, stronger effect = lower value 1 | S. cerevisiae deletion strains, locus YKL190W, strain CNB1, stronger effect = lower value 0.995 | S. cerevisiae deletion strains, locus YKR001C, strain vps1, stronger effect = lower value 1.04 | S. cerevisiae deletion strains, locus YKR026C, strain gcn3, stronger effect = lower value 1 | S. cerevisiae deletion strains, locus YKR091W, strain srl3, stronger effect = lower value 1 | S. cerevisiae deletion strains, locus YLL001W, strain dnm1, stronger effect = lower value 1.01 | S. cerevisiae deletion strains, locus YLL026W, stronger effect = lower value 0.998 | S. cerevisiae deletion strains, locus YLL041C, strain sdh2, stronger effect = lower value 1 | S. cerevisiae deletion strains, locus YLR027C, strain aat2, stronger effect = lower value 1 | S. cerevisiae deletion strains, locus YLR039C, strain RIC1, stronger effect = lower value 1.06 | S. cerevisiae deletion strains, locus YLR058C, strain SHM2, stronger effect = lower value 1.01 | S. cerevisiae deletion strains, locus YLR102C, strain apc9, stronger effect = lower value 1.02 | S. cerevisiae deletion strains, locus YLR113W, strain HOG1, stronger effect = lower value 0.963 | S. cerevisiae deletion strains, locus YLR221C, strain rsa3, stronger effect = lower value 1 | S. cerevisiae deletion strains, locus YLR258W, strain gsy2, stronger effect = lower value 1.01 | S. cerevisiae deletion strains, locus YLR262C, strain YPT6 (second series), stronger effect = lower value 1.01 | S. cerevisiae deletion strains, locus YLR262C, strain YPT6, stronger effect = lower value 1.07 | S. cerevisiae deletion strains, locus YLR268W, strain sec22, stronger effect = lower value 1.02 | S. cerevisiae deletion strains, locus YLR320W, strain mms22, stronger effect = lower value 0.994 | S. cerevisiae deletion strains, locus YLR330W, strain CHS5, stronger effect = lower value 1.01 | S. cerevisiae deletion strains, locus YLR342W, strain FKS1 (second series), stronger effect = lower value 1.02 | S. cerevisiae deletion strains, locus YLR342W, strain FKS1, stronger effect = lower value 0.999 | S. cerevisiae deletion strains, locus YLR357W, strain rsc2, stronger effect = lower value 0.964 | S. cerevisiae deletion strains, locus YLR370C, strain arc18, stronger effect = lower value 1 | S. cerevisiae deletion strains, locus YLR371W, strain rom2, stronger effect = lower value 1.02 | S. cerevisiae deletion strains, locus YLR384C, strain iki3, stronger effect = lower value 1 | S. cerevisiae deletion strains, locus YLR418C, strain cdc73, stronger effect = lower value 1.04 | S. cerevisiae deletion strains, locus YML016C, strain PPZ1, stronger effect = lower value 1.01 | S. cerevisiae deletion strains, locus YML032C, strain rad52, stronger effect = lower value 1.02 | S. cerevisiae deletion strains, locus YML120C, strain ndi1, stronger effect = lower value 0.999 | S. cerevisiae deletion strains, locus YML124C, strain tub3, stronger effect = lower value 1.02 | S. cerevisiae deletion strains, locus YMR058W, strain fet3, stronger effect = lower value 1 | S. cerevisiae deletion strains, locus YMR078C, strain ctf18, stronger effect = lower value 1.03 | S. cerevisiae deletion strains, locus YMR125W, strain sto1, stronger effect = lower value 0.994 | S. cerevisiae deletion strains, locus YMR129W, stronger effect = lower value 1.01 | S. cerevisiae deletion strains, locus YMR205C, strain PFK2, stronger effect = lower value 0.992 | S. cerevisiae deletion strains, locus YMR223W, strain ubp8, stronger effect = lower value 1.02 | S. cerevisiae deletion strains, locus YMR231W, strain pep5, stronger effect = lower value 1.01 | S. cerevisiae deletion strains, locus YMR263W, strain SAP30, stronger effect = lower value 1.01 | S. cerevisiae deletion strains, locus YMR307W, strain GAS1, stronger effect = lower value 1.02 | S. cerevisiae deletion strains, locus YNL067W, strain RPL9B, stronger effect = lower value 1.01 | S. cerevisiae deletion strains, locus YNL071W, strain lat1, stronger effect = lower value 0.994 | S. cerevisiae deletion strains, locus YNL128W, strain TEP1, stronger effect = lower value 1.02 | S. cerevisiae deletion strains, locus YNL153C, strain GIM3, stronger effect = lower value 1 | S. cerevisiae deletion strains, locus YNL183C, strain NPR1, stronger effect = lower value 0.953 | S. cerevisiae deletion strains, locus YNL209W, strain ssb2, stronger effect = lower value 1 | S. cerevisiae deletion strains, locus YNL233W, strain BNI4, stronger effect = lower value 1.01 | S. cerevisiae deletion strains, locus YNL248C, strain rpa49, stronger effect = lower value 0.992 | S. cerevisiae deletion strains, locus YNL250W, strain rad50, stronger effect = lower value 1.03 | S. cerevisiae deletion strains, locus YNL271C, strain bni1, stronger effect = lower value 1.02 | S. cerevisiae deletion strains, locus YNL298W, strain CLA4, stronger effect = lower value 1.03 | S. cerevisiae deletion strains, locus YNL307C, strain MCK1, stronger effect = lower value 1.03 | S. cerevisiae deletion strains, locus YNL322C, strain KRE1 (second series), stronger effect = lower value 0.992 | S. cerevisiae deletion strains, locus YNL322C, strain KRE1, stronger effect = lower value 1.01 | S. cerevisiae deletion strains, locus YNR049C, strain mso1, stronger effect = lower value 0.988 | S. cerevisiae deletion strains, locus YNR052C, strain pop2, stronger effect = lower value 1.01 | S. cerevisiae deletion strains, locus YOL006C, strain TOP1, stronger effect = lower value 1.06 | S. cerevisiae deletion strains, locus YOL012C, strain htz1 1.75 | S. cerevisiae deletion strains, locus YOL147C, strain pex11, stronger effect = lower value 1.02 | S. cerevisiae deletion strains, locus YOR001W, strain rrp6, stronger effect = lower value 1 | S. cerevisiae deletion strains, locus YOR061W, strain CKA2, stronger effect = lower value 1.01 | S. cerevisiae deletion strains, locus YOR069W, strain VPS5, stronger effect = lower value 1.01 | S. cerevisiae deletion strains, locus YOR070C, strain gyp1, stronger effect = lower value 0.991 | S. cerevisiae deletion strains, locus YOR080W, strain dia2, stronger effect = lower value 0.988 | S. cerevisiae deletion strains, locus YOR083W, strain WHI5, stronger effect = lower value 1.01 | S. cerevisiae deletion strains, locus YOR106W, strain vam3, stronger effect = lower value 1.02 | S. cerevisiae deletion strains, locus YOR136W, strain idh2, stronger effect = lower value 1.02 | S. cerevisiae deletion strains, locus YOR144C, strain elg1, stronger effect = lower value 1.03 | S. cerevisiae deletion strains, locus YOR184W, strain ser1, stronger effect = lower value 1.03 | S. cerevisiae deletion strains, locus YOR231W, strain MKK1, stronger effect = lower value 1.01 | S. cerevisiae deletion strains, locus YOR265W, strain rbl2, stronger effect = lower value 0.998 | S. cerevisiae deletion strains, locus YOR270C, strain vph1, stronger effect = lower value 1.02 | S. cerevisiae deletion strains, locus YOR290C, strain snf2, stronger effect = lower value 1.02 | S. cerevisiae deletion strains, locus YOR316C, strain cot1, stronger effect = lower value 1.01 | S. cerevisiae deletion strains, locus YPL051W, strain arl3, stronger effect = lower value 0.999 | S. cerevisiae deletion strains, locus YPL055C, strain LGE1, stronger effect = lower value 1.03 | S. cerevisiae deletion strains, locus YPL078C, strain atp4, stronger effect = lower value 1 | S. cerevisiae deletion strains, locus YPL106C, strain sse1, stronger effect = lower value 0.973 | S. cerevisiae deletion strains, locus YPL240C, strain hsp82, stronger effect = lower value 1 | S. cerevisiae deletion strains, locus YPL241C, strain CIN2, stronger effect = lower value 1.01 | S. cerevisiae deletion strains, locus YPL256C, strain CLN2, stronger effect = lower value 1.04 | S. cerevisiae deletion strains, locus YPR119W, strain clb2, stronger effect = lower value 1.02 | S. cerevisiae deletion strains, locus YPR141C, strain kar3, stronger effect = lower value 1.03 | S. cerevisiae deletion strains, locus YPR163C, strain tif3, stronger effect = lower value 1.02 | S. cerevisiae deletion strains, locus YPR167C, strain met16, stronger effect = lower value 1.02 | S. cerevisiae deletion strains, strain wtn01, stronger effect = lower value 1.02 | S. cerevisiae strains, strain wild type, stronger effect = lower value 1.01
